Results filed as inconclusive are left out. Values without a mark were called inactive. Calls come from the whole dose curve; as a rule, active = well fitted inhibition curve with a large enough effect; inconclusive = small, poorly fitted or top-dose-only effect; inactive = no such curve, though single readings can be large or run the other way.
Experiment: qHTS to identify inhibitors of the type 1 interferon - major histocompatibility complex class I in skeletal muscle: primary screen against the NCATS Mechanism Interrogation Plate v5.0 (MIPE) Libary (AID 1347411);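 note: plate controls were vehicle for no effect and reference inhibitor for full effect; nearly all actives have a fitted effect of over 65% in size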
Conditions: iHSKM cells + IFN-b, HiBiT-tagged MHC-I luminescence, 24 h; series mostly up to 45.8 µM; activity change, negative = inhibition: at the top concentration
Outline: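 Immortalized human myoblasts (C25cl48) with HiBit knocked into endogenous HLA-B*08:01 were stimulated with 4 ng/ml IFN-beta and given compounds in 11-point 1:3 titration from 46 uM. After 24 h at 37 C, lytic HiBiT luminescence was read.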

SMILES	activity change, negative = inhibition
S=C(NCc1ccc2c(c1)OCO2)N1CCN(c2ncnc3c2oc2ccccc23)CC1	-12.5%
COc1cc(Oc2ccnc3cc(OC)c(OC)cc23)ccc1NC(=O)NC(C)c1nccs1 (stereo unspecified)	-23.6%
COc1nc(-c2ccc3c(c2)OCO3)n(-c2ccc(NC(=O)CSc3ccccc3)cc2)n1	-28.1%
CCCCCCCc1ccc(CCc2cccc(O)c2C(=O)O)cc1	-17%
NC(=O)c1ccc(-c2nc(-c3ccc4c(c3)OCO4)c(-c3ccccn3)[nH]2)cc1	-3.37%
CC(C)(N)C(=O)N[C@H](COCc1ccccc1)C(=O)N1CCC2(CC1)CN(S(C)(=O)=O)c1ccccc12	31.4%
Cc1ccnc(NS(=O)(=O)c2ccc(NC(=O)Nc3ccc(S(=O)(=O)Nc4nccc(C)n4)cc3)cc2)n1	-2.17%
OC[C@H](Cc1ccccc1)Nc1nc(Oc2ccc3c(c2)CCC3)nc2c1ncn2Cc1ccc(-c2ccccc2)cc1	11.9%
NC(=O)C1CCCc2c1[nH]c1ccc(Cl)cc21 (stereo unspecified)	-13.5%
COc1ccc(CC2=NN3C([C@@H](CCc4ccccc4)[C@@H](C)O)=NC(C)C3C(=O)N2)cc1OC (stereo partly specified)	-0.76%
O=c1[nH]c(-c2ccc(C(F)(F)F)cc2)nc2c1CSCC2	-17.3%
